PINK1 expr mod: modulators of PINK1 expression; 0.2% of 410,000 active; Potency, µM (top dose mostly 76.6 µM), inactives show at the highest dose activation (PINK1 increase), hits mostly activators; PINK1 immunofluorescence, high-content cytometry, 24 h; active = well fitted activation curve with a large enough effect; inconclusive = small, poorly fitted or top-dose-only effect; cell line not stated here; note: % of control where 0% means no effect; nearly all actives have a fitted effect of over 65% in size
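Measures PINK1 amount and localization on or inside mitochondria by immunofluorescence. Stable cells get compounds at 5 concentrations for 24 hours before fixation and staining; CCCP controls included.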
MCF10A rereplic: DNA re-replication induction in MCF 10a cells; MCF 10A DNA re-replication, Hoechst nuclear intensity, 48 h; Potency, µM (highest dose often 46.1 µM), for the others: at the top dose activity, positive = re-replication, actives largely listed as activators; 2.9% of 350,000 active; note: % of control where 0% means no effect; nearly all actives have a fitted effect of over 50% in size
SW480 rereplic: inducers of DNA re-replication in SW480 colon cancer cells. SW480 DNA re-replication, Hoechst DNA content imaging, 48 h. Potency, µM (top dose mostly 46.1 µM), for the others: at the highest dose re-replication activation, hits mostly activators. 1.8% of 340,000 active. AID 624297; note: % of control where 0% means no effect; nearly all actives have a fitted effect of over 55% in size
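Cells (250 per well) received 23 nL compound or DMSO by pin tool and were kept 48 hr at 37 C, 5% CO2. Nuclei were then stained with Hoechst for 40 min and scanned for DNA content.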
KB-3-1 cytotox: KB-3-1 parental cell cytotoxicity. KB-3-1 viability, CellTiter-Glo ATP luminescence, 72 h. 1.4% of 400,000 active. AID 1347075. Potency, µM (doses to about 46.1 µM), actives largely listed as cytotoxic; note: % is set by controls: 0 for no effect and ±100 for the full control effect; nearly all actives have a fitted effect of over 60% in size
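Multi-concentration cytotoxicity screen in KB-3-1 cells grown in DMEM lacking phenol red with 10% FBS. After 72 h at 37 °C with compound, ATP-dependent luminescence was recorded.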
TSG101-PTAP inh: blocks PTAP/TSG101 interaction to inhibit HIV-1 budding. AID 493005. 340,000 tested, under 10 active. Potency, µM (top dose mostly 115 µM), for the others: at the top dose activity change, negative = inhibition, hits mostly inhibitors. Q99816. Fluorescence polarization, FITC-PTAP peptide / Tsg101 binding; active = well fitted inhibition curve with a large enough effect in the main read-out, with a control signal flat, not every such curve was filed as active; inconclusive = small, poorly fitted or top-dose-only effect, or effect the other way, or a change in a side signal; inactive = no such curve, though single readings can be large or run the other way; note: % of control where 0% means no effect
Target sequence (Q99816 whole entry, looked up): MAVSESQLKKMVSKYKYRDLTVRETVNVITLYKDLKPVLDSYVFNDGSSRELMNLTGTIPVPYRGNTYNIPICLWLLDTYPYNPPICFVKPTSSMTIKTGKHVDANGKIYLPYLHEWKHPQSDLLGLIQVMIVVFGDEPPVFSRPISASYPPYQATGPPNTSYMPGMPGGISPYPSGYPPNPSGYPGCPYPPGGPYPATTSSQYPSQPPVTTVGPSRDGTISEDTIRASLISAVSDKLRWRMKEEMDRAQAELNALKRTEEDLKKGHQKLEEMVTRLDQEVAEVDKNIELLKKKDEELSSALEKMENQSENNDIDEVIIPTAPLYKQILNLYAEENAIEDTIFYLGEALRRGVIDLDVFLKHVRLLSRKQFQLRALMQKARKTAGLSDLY
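Compounds were pin-transferred onto Tsg101 binding domain (10 uM final) in HEPES pH 7.5 buffer, then FITC-PTAP peptide was added at 50 nM final. After 20 min at RT, polarization reported peptide displacement across a qHTS concentration series.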
KB-V1 cytotox: kills drug-selected multidrug resistant KB-V1 cells | KB-V1 MDR cells viability, CellTiter-Glo, 72 h | Potency, µM (doses to about 46.1 µM), usual class: cytotoxic | 3.4% of 400,000 active; note: % is set by controls: 0 for no effect and ±100 for the full control effect; nearly all actives have a fitted effect of over 60% in size
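Compound-treated KB-V1 multidrug-resistant cells, 72 h, 37 degrees C; viability by CellTiter-Glo. Fitted qHTS curves give the values.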
Active calls of the source: *; i = inactive; ? = inconclusive; · = no result shown; [ ] = another dose, or the depositor's remark. Compounds with a hit are over-represented: about 6.8% of the library has one in this group of screens. Unless noted, calls come from the whole dose curve; as a rule, active = well fitted curve in the direction sought with a large enough effect; inconclusive = small, poorly fitted or top-dose-only effect, or another doubt; inactive = no such curve, though single readings can be large; an effect the other way counts as inactive or inconclusive. Potency is the fitted concentration of half-maximal effect.

SMILES	PINK1 expr mod	MCF10A rereplic	SW480 rereplic	KB-3-1 cytotox	TSG101-PTAP inh	KB-V1 cytotox
N#CCCN(Cc1cccnc1)S(=O)(=O)c1ccc2ccccc2c1	0.1%	-3.3%	-3.5%	i	-0.2%	23.1µM*
NC(=O)NC(=O)COC(=O)c1ccc(Cl)c(S(=O)(=O)N(Cc2ccccc2)c2ccc(Cl)cc2)c1	4.5%	20.6µM*	20.0%	i	-1.3%	i
Fc1ccc(-c2nc(Nc3cccc(C(F)(F)F)c3)nc3c2COc2ccccc2-3)cc1	0.2%	·	·	i	·	i
COc1ccccc1N1CCN(C(=O)c2ccc3c(c2)N(Cc2ccccc2)C(=O)c2ccccc2S3(=O)=O)CC1	-0.2%	·	·	·	·	·
CCc1ccccc1OCc1nc2ccc(S(=O)(=O)N3CCOCC3)cc2[nH]1	-2.6%	428.1%[0.0737 µM]	-3.2%	i	-0.5%	i
CCc1ccc(/C=C/C(=O)c2c(C)cc(C)[nH]c2=O)cc1	-2.6%	18.4µM*	?	23.1µM*	-5.5%	?
CCn1nc([N+](=O)[O-])c(C(C#N)c2nc3cc(C(F)(F)F)ccc3s2)c(Cl)c1=O (stereo not drawn)	?	29.4%	4.61µM*	14.6µM*	-9.0%	?
COc1cccc(/C=C/c2ccc3cccc(O)c3n2)c1OC	5.3%	-13.9%	?	i	-1.5%	i
O=C(N/N=C\c1ccc(Cl)s1)C1COc2ccccc2O1 (stereo not drawn)	1.7%	?	16.4µM*	?	-0.8%	?
C=CCCc1ccc(C#N)c(SCc2c(C(=O)OCC)c3cc(OC(C)=O)c(Br)cc3n2C)n1	1.6%	19.5%	?	?	0.6%	2.59µM*
CCOCc1cnc(C)nc1NCC(=O)c1c(C)[nH]c2cc(C)ccc12	0.5%[38.3 µM]	0.0%	-5.6%	16.4µM*	-1.6%	i
c1ccc(CSc2nnc(Cc3ccccc3)o2)cc1	3.1%	0.1%	0.1%	i	0.8%	i
Cc1ccccc1NC(=O)c1[nH]cnc1C(=O)NN	5.4%	1.9%	-0.1%	?	-2.6%	i
COc1ccc(NC(=O)c2cccc(N3C(=O)C4C5CCC(C5)C4C3=O)c2)cc1 (stereo not drawn)	-1.4%	8.6%	-2.9%	i	-2.0%	?
COc1cc2c(c(OC)c1CC=C(C)C)C[C@H](c1ccc(O)cc1O)CO2	1.4%	16.4µM*	2.4%	i	-4.0%	i
CCCCC(=O)Nc1ccc(C(=O)NCCc2ccccc2)cc1	2.2%	1.6%	-3.1%	i	-2.4%	i
CN(C)/C=N/c1ncc(-c2ncc(C(F)(F)F)cc2Cl)cn1	-1.0%	-48.5%	10.5%	?	0.1%	10.3µM*
COc1cc(NC(=O)CCc2nc3cccnc3n2Cc2cccs2)cc(OC)c1OC	1.4%	·	·	i	·	i
Cc1ccc(NC(=O)c2ccc(=O)n(CC(=O)Nc3cccc(C)c3)n2)cc1	1.5%	·	·	·	·	·
COc1cc(/C=N/n2c(-c3ccc4c(c3)NC(=O)CO4)csc2=Nc2cccc(C)c2)ccc1O	1.8%	23.1µM*	?	i	1.3%	i
COc1ccc(C2CC(c3ccc(OC)cc3O)=NN2C(=O)c2ccccc2)cc1 (stereo not drawn)	0.3%	?	2.7%	i	-3.7%	?
O=C(c1cccc(N2C(=O)C3CC=CCC3C2=O)c1)N1CCN(c2ccccc2)CC1 (stereo not drawn)	0.7%[38.3 µM]	6.2%	-2.5%	i	·	23.1µM*
Nc1c(S(=O)(=O)c2ccccc2)c2nc3ccccc3nc2n1/N=C/c1cccc(O)c1	1.5%	0.92µM*	7.2%	?	-1.1%	?
COCCn1c(=O)c(-c2cc(F)cc(F)c2)nc2cnc(OCc3ccccc3)nc21	2.8%	·	·	·	·	·
COc1ccc(N2CCN(C(=O)c3nc(-c4ccc(Cl)cc4)n4c3CCCCC4)CC2)cc1	1.4%	·	·	i	·	i
SMILES	PINK1 expr mod	MCF10A rereplic	SW480 rereplic	KB-3-1 cytotox	TSG101-PTAP inh	KB-V1 cytotox
CN(C)S(=O)(=O)N1CCN(CC(O)COc2ccc(-c3ccccc3)cc2)CC1 (stereo not drawn)	0.9%	23.1µM*	6.3%	i	-6.0%	i
CCCCCCC1(C)NC(=O)N(C(C)C(=O)Nc2ccc(N3CCOCC3)cc2)C1=O (stereo not drawn)	0.8%	-2.5%	3.3%	i	-4.6%	i
CCCCCCCCN1C(=O)[C@H](CC(=O)NCCCC)C[C@@]2(C(=O)OCC)CCCC=C12	-1.1%	·	·	?	·	20.6µM*
COc1ccc(S(=O)(=O)n2nc(C)c(S(=O)(=O)N3CCC(C)CC3)c2C)cc1OC	0.8%	·	·	i	·	i
Cc1ccc(-c2cc(C(=O)Oc3ccccc3)c3cc(C)ccc3n2)cc1	0.4%	·	·	i	·	?
COC(=O)[C@@]12C[C@@H](CC(=O)NCc3ccc(OC)c(OC)c3)C(=O)N(Cc3cccc4ccccc34)C1=CCC(C)(C)C2	·	·	·	i	·	20.6µM*
COc1ccc(C(=O)N=c2sc3c(C)ccc(OC)c3n2C)cc1OC	4.5%	10.9%	-2.1%	?	-7.0%	18.4µM*
Cc1c(Cl)cccc1NS(=O)(=O)c1ccc2[nH]cc(C(=O)NC3CCCC3)c(=O)c2c1	1.8%	·	·	i	·	i
CCC(NC(=S)NCc1ccc(F)cc1)c1ccc(C(C)C)cc1 (stereo not drawn)	15.8µM*	7.5%	?	?	-0.9%	?
CCc1ccc(C2C(C#N)=C(N)C(C#N)(C#N)C3=CCC(C(C)(C)C)CC32)cc1 (stereo not drawn)	-4.5%	14.6µM*	8.2µM*	?	-5.4%	?
Cc1ccc(-c2noc(CCC(=O)NCC3CCCO3)n2)cc1 (stereo not drawn)	4.6%[38.3 µM]	-0.1%	12.0%	i	-1.8%	20.6µM*
CCN1C(=NCCCOC(C)C)N[C@@H](CCc2ccccc2)[C@H](C(=O)NCCCOC(C)C)[C@H]1C	22.4µM*	?	4.9%	?	-7.6%	i
CSc1oc(-c2ccccc2)nc1S(=O)(=O)c1ccc(C)cc1	1.8%	0.5%	3.8%	i	-0.1%	20.6µM*
Cc1cc(C(=O)COC(=O)c2ccc[nH]c2=O)c(C)n1C1CC1	-1.9%	0.4%	-8.1%	i	-2.6%	i
Oc1ccccc1N=N/C(=N/Nc1ccccc1O)c1ccccc1	-0.7%	6.8%	-12.3%[9.22 µM]	i	-0.5%	i
O=[N+]([O-])c1ccc(O)c(C2=NNC(c3ccccc3F)C2)c1 (stereo not drawn)	?	3.66µM*	-6.5%	?	3.8%	?
CC1CC(=O)NN=C1c1ccc(N(C)C)c([N+](=O)[O-])c1 (stereo not drawn)	-14.1%[38.3 µM]	4.6%	-2.8%	i	-2.5%	?
CC(C)(C)c1ccc(OCC(O)CN(CCO)CC(O)Cn2ccc3ccccc32)cc1 (stereo not drawn)	-0.8%	?	?	?	-0.2%	?
COc1ccccc1CN1CC[C@@]2(CCCN(C(=O)c3ccco3)C2)C1	-0.5%	·	·	·	·	·

Assay outcomes as filed in PubChem BioAssay.
